Screens: PubChem, National Center for Advancing Translational Sciences (NCATS)
SW480 rereplic – DNA re-replication induction in SW480 cells; SW480 DNA re-replication, Hoechst DNA content imaging, 48 h; Potency, µM (top dose mostly 46.1 µM), inactives show top-dose re-replication activation, hits mostly activators; actives 1.8% (n = 340,000); AID 624297; further: potency means the concentration at half of the fitted maximal effect; % of control where 0% means no effect; nearly all actives have a fitted effect of over 55% in size
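Treated cells incubate 48 hr (37 C, 5% CO2), are stained 40 min with Hoechst, and nuclear fluorescence is enumerated; a rise in nuclei with high DNA signal marks re-replication.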
ATXN2 expr inh – ATXN2 expression inhibition | HEK-293 ATXN2-luciferase reporter, luminescence, 24 h | Potency, µM (series often up to 57 µM), without a hit: top-dose activity change, negative = inhibition, most hits filed as inhibitors | actives 0.72% (n = 360,000) | AID 1745845; further: potency means the concentration at half of the fitted maximal effect; on the % scale 0 is the no-effect control and ±100 the full control effect; nearly all actives have a fitted effect of over 55% in size
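qHTS (up to 57 uM final) was run with 24 h compound exposure of reporter cells at 37 °C. Each well was multiplexed: SteadyGlo luminescence measured ATXN2-luciferase expression after a fluorogenic Gly-Phe-AFC viability readout (25 uM final).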
MCF10A rereplic – DNA re-replication induction in MCF 10a cells. MCF 10A DNA re-replication, Hoechst nuclear intensity, 48 h. Potency, µM (highest dose often 46.1 µM), inactives show at the highest dose activity, positive = re-replication, actives largely listed as activators. actives 2.9% (n = 350,000); further: potency means the concentration at half of the fitted maximal effect; % of control where 0% means no effect; nearly all actives have a fitted effect of over 50% in size
IL1B secr inh – blocks inflammasome-driven IL-1 beta release | THP-1 LPS/ATP IL-1B secretion, AlphaLISA, 16 h; hits give low values | activity change, % at 57.5 µM | actives 4.7% (n = 360,000) | AID 743279; in the data active means activity change below about -50%; inconclusive means mostly about -30% to -49%; further: on the % scale 0 is the no-effect control and ±100 the full control effect
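THP-1 cells pretreated 1 hr with compounds (up to 57.5 uM final), then stimulated with LPS (250 ng/mL final) plus ATP (1.25 mM final); secreted IL-1B measured by AlphaLISA after 16 hr, decreased signal indicating inhibition.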
S2 tox – cell viability loss in ATXN counter-screen | S2 cells (HEK-293 line with an ATXN2-luciferase reporter) viability, CellTiter-Fluor protease fluorescence, 24 h | Potency, µM (doses to about 56.7 µM), hits mostly cytotoxic | actives 0.49% (n = 400,000); further: potency means the concentration at half of the fitted maximal effect; nearly all actives have a fitted effect of over 40% in size
PINK1 modulator – changes PINK1 expression; PINK1 immunofluorescence, high-content cytometry, 24 h; actives 0.2% (n = 410,000); Potency, µM (doses to about 76.6 µM), for inactives: at the top dose activation (PINK1 increase), most hits filed as activators; active means well fitted activation curve with a large enough effect; inconclusive means small, poorly fitted or top-dose-only effect; cell line not stated here; further: potency means the concentration at half of the fitted maximal effect; % of control where 0% means no effect; nearly all actives have a fitted effect of over 65% in size
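Decision-based qHTS: stable cells, 24 h exposure to five compound concentrations, CCCP as control. Fixed cells stained for PINK1 plus nuclear, mitochondrial and cell markers, cytometer read.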
The depositor's hits bear a star; i = inactive; ? = inconclusive; nt = no result shown; [ ] = dose if it differs, or a comment. In the library only some 7.1% were active in any assay of this set; here they are far more common. Unless noted, the call rests on the fitted dose curve; in most records, active means well fitted curve in the direction sought with a large enough effect; inconclusive means small, poorly fitted or top-dose-only effect, or another doubt; inactive means no such curve, though single readings can be large; an effect the other way counts as inactive or inconclusive.

SMILES	SW480 rereplic	ATXN2 expr inh	MCF10A rereplic	IL1B secr inh	S2 tox	PINK1 modulator
COc1cc(C(=O)N(Cc2cc3ccc(C)cc3nc2N(C)C)C2CC2)cc(OC)c1OC	nt	nt	nt	nt	i	-1%
COC(=O)C1=C(C)N(Cc2ccccc2)C(=NCc2cccc(C(F)(F)F)c2)N[C@H]1c1cccc(C(F)(F)F)c1	28%[9.22 µM]	28µM*	3.7µM*	-101*	18µM*	-2%
Cc1ccc2nc(-c3cccnc3)c(NC3CCCCC3)n2c1	-5%	-9%	8%	35	i	1%
CCN1CCN(C(c2ccc(F)cc2)c2c(O)cc(C)n(CCOC)c2=O)CC1 (configuration not stated)	nt	nt	nt	nt	nt	1%
CCOC(=O)c1c(Nc2ccc(O)cc2)nnc(-c2ccccc2)c1-c1ccccc1	nt	-10%	nt	nt	i	0%
CCOc1cc(/C=N/O)ccc1OCC(=O)Nc1cccc(C)c1	5%	1%	?	-3	i	3%
CC(C)(C)C(=O)Nc1cccc(C(=O)OCc2cc(=O)n3nc(C4CCCCC4)sc3n2)c1	nt	nt	nt	nt	nt	0%
O=C(CC1N=C2c3ccccc3N=C(SCc3cccc(Cl)c3)N2C1=O)NC1CCCCC1 (configuration not stated)	nt	nt	nt	nt	nt	4%
CCC1CCCCN1CCCNC(=O)c1[nH]c2ccccc2c1Sc1ccc(Cl)cc1 (configuration not stated)	nt	?	nt	nt	nt	-1%
O=C(NCCCN1CCCCCC1)c1ccc2c(Cl)c3c(nc2c1)CCCC3	35%	-4%	?	-71*	?	-3%
Cc1onc(-c2c(F)cccc2Cl)c1C(=O)Nc1cccc2nsnc12	16µM*	-14%	?	?	i	-26%[38.3 µM]
COc1cccc(-c2csc(N3CCN(C(=S)Nc4ccccc4OC)CC3)n2)c1	-3%	9%	8.2µM*	-15	i	nt
COc1cc(NC(=O)c2ccccc2F)ccc1NC(=O)c1cc2ccccc2o1	?	-19%	2.3µM*	-26	i	-1%
C/C(=C\c1ccccc1)C(=O)NCCN1CCOCC1	9%	nt	-6%	-4	?	0%
CCC(C)[C@H](NC(=O)C1CCC(CNC(=O)[C@@H]2CCCN2C(=O)OC(C)(C)C)CC1)C(=O)O (some centres not stated)	6%	-30%	-2%	51	i	2%
Cc1ccc(NC(=O)c2sc(Cl)nc2C)c(C)c1	-2%	-1%	-2%	-65*	i	2%
O=C(CCl)N1N=C(c2cccs2)CC1c1ccco1 (configuration not stated)	12µM*	4.2µM*	18µM*	-100*	nt	-1%
O=C(N/N=C/c1ccccc1)C(=O)N/N=C/c1ccccc1	-5%	0%	1%	3	i	0%
COc1c(OC(C)=O)ccc(/C=C/c2ccc3cccc(OCc4ccccc4)c3n2)c1[N+](=O)[O-]	-2%	22%	7%	-50*	?	2%
CC(C)(C)OC(=O)N1O[C@H]2CC1[C@@H]1[C@@H]2N=NN1CCc1ccncc1	?	6%	-1%	28	i	-1%
O=C1NC(c2ccc(O)cc2)Nc2ccccc21 (configuration not stated)	?	-6%	12µM*	21	i	3%
O=C(CSc1cn(CC(=O)N2CCCCC2)c2ccccc12)NCc1ccc(F)cc1	nt	nt	nt	nt	nt	0%
COC(=O)c1ccc(NC(=O)NC(C)c2c(-n3cccc3)sc(C)c2C)cc1 (configuration not stated)	nt	nt	nt	nt	nt	5%
COc1ccc(CNCC(O)(c2ccc(F)cc2)c2ccc(F)cc2)cc1	?	-34%	?	-89*	i	11%
Cc1cc(/C=C2/NC(=S)NC2=O)c(C)n1-c1cccnc1	-4%	35%	?	-9	i	2%
SMILES	SW480 rereplic	ATXN2 expr inh	MCF10A rereplic	IL1B secr inh	S2 tox	PINK1 modulator
COc1ccc(CN2C[C@H](Sc3nc4ccccc4[nH]3)C[C@H]2C(=O)N2CCCN(C)CC2)cc1C	nt	nt	nt	nt	?	0%
COc1ccc(OC)c(-c2cc(Cl)c3c(c2)CC(CNC(=O)C(C)N2CCOCC2)O3)c1 (configuration not stated)	nt	nt	nt	nt	i	1%
Cn1nnnc1Sc1ncnc2scc(-c3ccc4c(c3)OCO4)c12	12%	?	23µM*	nt	?	1%
COc1cc(C(=O)NCCOc2cc(C)ccc2C(C)C)cc(OC)c1OC	?	-30%	?	-63*	i	10%
CC(NCc1cc(Br)ccc1OCC(N)=O)C12CC3CC(CC(C3)C1)C2 (configuration not stated)	27%	nt	?	-61*	?	1%
CCOc1ccc(/C=C2/Sc3ccc(C(=O)N4CCOCC4)cc3N(C)C2=O)cc1OC	?	-15%	?	-62*	i	0%
COc1cc(/C=C2/SC(=Nc3ccc(O)cc3)NC2=O)ccc1O	4.6µM*	-4%	5.2µM*	?	?	1%
O=C(CN1C(=O)C2(SCC(=O)N2c2ccc(F)c(F)c2)c2ccccc21)NCCc1ccccc1 (configuration not stated)	nt	-2%	nt	nt	i	-5%
Cc1ccccc1NC(=O)c1c(C)oc2ccc(O)c(CN(C)Cc3ccccc3)c12	nt	nt	nt	nt	nt	0%
Cc1ncc2c(c1CNS(=O)(=O)c1cccs1)CCN(C(=O)/C=C/c1ccc(F)cc1F)C2	nt	nt	nt	nt	i	1%
O=c1n(Cc2ccc([N+](=O)[O-])cc2)c2ccccc2c2nc(-c3ccccc3)nn12	nt	nt	nt	nt	nt	0%
C=CCN=C1N[C@@H](c2cccc(C(F)(F)F)c2)C(C(=O)OC)=C(C)N1CC	-2%	-3%	4%	-25	i	0%
COc1ccc(N2CCN(C(=O)CN3CCN(c4nc(-c5ccc(F)cc5)cs4)CC3)CC2)cc1	?	-15%	?	-52*	i	-1%
Cc1ccc(S(=O)(=O)N(CC(=O)Nc2c(C)cccc2C)c2cccc(Cl)c2)cc1	nt	nt	nt	nt	nt	2%
C[C@H]1[C@H](C)CC[C@]2(C)CC[C@]3(C)C(=CC(=O)C4[C@@]5(C)CC[C@H](O)C(C)(C)C5CC[C@]43C)[C@H]12 (some centres not stated)	-14%[9.22 µM]	5%	?	13	i	1%
Cc1ccccc1Cn1cc(S(=O)(=O)c2ccc(F)cc2)c(=O)c2cc3c(cc21)OCO3	nt	-6%	nt	nt	i	0%
C#C[C@]1(O)CC[C@H]2[C@@H]3CCc4cc(O)ccc4[C@H]3CC[C@@]21C	?	-9%	18µM*	26	?	0%
O=C(CCCOc1ccc(Cl)cc1Cl)N1CCc2ccccc2C1	2.6µM*	-10%	3.3µM*	-6	i	-2%[38.3 µM]
O=S(=O)(NC1=NCCCCC1)c1ccc2sc(NS(=O)(=O)c3ccc4ccccc4c3)nc2c1	0%	nt	?	-54*	i	6%
Oc1ccc(CN2CCC(Cc3ccccc3)CC2)c2cccnc12	2.9µM*	?	?	-53*	i	0%
O=C(CN1C(=O)C2CC=CCC2C1=O)Nc1nc(-c2ccc(F)cc2)cs1 (configuration not stated)	1%	2%	5%	11	i	1%
CCOC(=O)c1nnc(-c2ccc(C)cc2)nc1Oc1ccc(Cl)cc1Cl	-7%	-9%	?	-28	i	-4%
